JMJD2A Tudor = inhibitors of human JMJD2A Tudor domain. O75164. AlphaScreen JMJD2A-Tudor / H3K4me3 peptide binding. Potency, µM (doses to about 114 µM), actives largely listed as inhibitors. AID 504339. 390,000 compounds, 4.4% hits; also: nearly all actives have a fitted effect of over 50% in size
PLK1 PBD block = inhibitors of human PLK1 polo-box domain binding | AID 720504 | Potency, µM, hits mostly inhibitors | Plk1 PBD binding of FITC phosphopeptide, fluorescence polarization | 360,000 compounds, 2.8% hits; also: series mostly up to about 57 µM; nearly all actives have a fitted effect of over 65% in size
Target sequence (P53350 whole entry, looked up, the tested form may be a part): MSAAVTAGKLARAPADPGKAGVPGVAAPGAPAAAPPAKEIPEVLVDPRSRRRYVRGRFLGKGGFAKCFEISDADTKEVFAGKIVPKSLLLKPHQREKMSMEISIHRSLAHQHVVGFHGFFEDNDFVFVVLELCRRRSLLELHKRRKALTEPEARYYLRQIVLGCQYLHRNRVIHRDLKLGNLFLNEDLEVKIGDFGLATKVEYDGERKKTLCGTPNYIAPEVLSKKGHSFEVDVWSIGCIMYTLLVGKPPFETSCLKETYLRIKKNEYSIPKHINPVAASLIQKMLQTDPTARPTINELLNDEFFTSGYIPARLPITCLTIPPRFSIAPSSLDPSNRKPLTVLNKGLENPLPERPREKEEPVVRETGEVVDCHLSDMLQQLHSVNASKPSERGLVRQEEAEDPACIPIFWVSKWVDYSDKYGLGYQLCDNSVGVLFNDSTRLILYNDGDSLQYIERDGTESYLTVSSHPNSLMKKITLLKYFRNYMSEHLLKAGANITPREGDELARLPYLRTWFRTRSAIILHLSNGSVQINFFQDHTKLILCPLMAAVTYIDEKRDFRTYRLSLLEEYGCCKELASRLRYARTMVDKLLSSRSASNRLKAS
BAZ2B inh = inhibitors of human BAZ2B bromodomain; AlphaScreen BAZ2B-H3K14Ac peptide displacement; 360,000 compounds, 4.4% hits; Potency, µM (titrated, usually from 114 µM), most hits filed as inhibitors; also: nearly all actives have a fitted effect of over 60% in size
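AlphaScreen displacement: compounds (up to 110uM) incubated 30 min at room temperature with a preformed 50 nM BAZ2B/50 nM biotinylated H3K14Ac peptide complex in PBS pH 7.4 with Tween-20. Donor and acceptor beads at 10 ug/mL final added, 20 min light-protected before reading.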
G9a inh = blocks human histone lysine methyltransferase G9a | G9a H3K9 monomethylation, AlphaScreen, 2 h | Potency, µM (series often up to 102 µM), actives largely listed as inhibitors | 350,000 compounds, 8.8% hits | AID 504332; also: nearly all actives have a fitted effect of over 75% in size
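Signal arises when biotinylated H3K9 peptide, once monomethylated, bridges streptavidin donor and antibody-captured acceptor beads. Enzyme at 20 nM was preincubated 15 min with test compounds; peptide 500 nM and SAM 20 uM then reacted for 2 h.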
VDR inh = vitamin D3 receptor (human) inhibition; P11473; Potency, µM, usual class: inhibitors; 400,000 compounds, 0.93% hits; VDR-SRC2-3 peptide fluorescence polarization, 2 h; AID 504847
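Fluorescence polarization assay of small-molecule disruption of VDR binding to coregulator peptide SRC2-3. Compounds and controls pin-transferred, then read after 2 h incubation at ambient room temperature.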
HP1b chromo inh = HP1-beta chromodomain-methylated histone interaction inhibition | P83916 | AlphaScreen HP1-beta / biotin-H3K9me3 peptide binding | Potency, µM (titrated, usually from 114 µM), actives largely listed as inhibitors | 390,000 compounds, 0.56% hits; also: nearly all actives have a fitted effect of over 70% in size
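AlphaScreen: HP1-beta (50 nM) preformed 30 min with biotin-H3(1-18)K9me3 peptide (50 nM) in PBS pH 7.4, 0.01% Tween-20. Compound added for 30 min at RT, then streptavidin donor/nickel chelate acceptor beads (10 ug/mL) for 30 min.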
TbPYK inh = Trypanosoma brucei pyruvate kinase inhibition, cherry-pick confirmation | shares compounds with PLK1 PBD block | recombinant TbPYK, Kinase-Glo ATP luminescence | Potency, µM (series often up to 76.9 µM), actives largely listed as inhibitors | 890 compounds, 67% hits | AID 720569; also: nearly all actives have a fitted effect of over 70% in size
TbPYK orthogonal = inhibits T. brucei pyruvate kinase in orthogonal ADP-Glo assay; shares compounds with PLK1 PBD block; recombinant TbPYK, ADP-Glo luminescence, 60 min; Potency, µM (top dose mostly 76.9 µM), actives largely listed as inhibitors; 890 compounds, 62% hits; also: nearly all actives have a fitted effect of over 75% in size
A number is an active result; n = inactive; u = inconclusive; x = no result shown; [ ] = another dose, or the depositor's remark. Most compounds without a hit are left out; they make up all but 11% or so of the library. Calls follow the shape of the dose curve; as a rule, active = well fitted curve in the direction sought with a large enough effect; inconclusive = small, poorly fitted or top-dose-only effect, or another doubt; inactive = no such curve, though single readings can be large; an effect the other way counts as inactive or inconclusive.

SMILES	JMJD2A Tudor	PLK1 PBD block	BAZ2B inh	G9a inh	VDR inh	HP1b chromo inh	TbPYK inh	TbPYK orthogonal
Cc1ccccc1Cn1c(C(=O)O)c(CNCc2cccc(F)c2)c2ccccc21	n	x	n	n	n	n	x	x
CCCOc1ccc(C(=O)Nc2nc(C)c(Cc3ccc4c(c3)OCO4)s2)cc1	n	n	n	n	n	n	x	x
Cc1nc(N/N=C/c2ccccn2)sc1C	n	n	u	u	n	n	x	x
CC(=O)N/C(=N\c1nc(C)cc(C)n1)Nc1ccccc1Cl	n	n	n	n	n	n	x	x
COc1ccc(-c2nc3sc(CCNC(=O)Cc4ccc(F)cc4)c(C)n3n2)cc1	n	x	n	n	n	n	x	x
CCOC(=O)C1(C)C(C(=O)OC)=C(c2ccc(OC)cc2)c2ccccc2N1C(=O)OC (stereo not drawn)	n	u	x	u	u	n	u	u
CCN(CC)c1ccc(S(=O)(=O)N2CCOCC2)cc1NC(=O)C1CC1	n	n	n	n[2.33 µM]	n	n	x	x
Cc1ccc2c(=O)cc(CSCC(=O)Nc3nnc(C)s3)[nH]c2c1	n	x	n	n	n	n	x	x
C[C@@H]1CN([C@@H](C)CO)S(=O)(=O)c2ccc(/C=C/c3ccccc3)cc2O[C@@H]1CN(C)Cc1ccc(C(=O)O)cc1	x	n	x	x	x	x	x	x
COc1cc(C(=O)NCc2ccco2)cc(OC)c1OC	n	n	n	n[12.7 µM]	n	n	x	x
CCc1cccc(NC(=O)CSC2=NS(=O)(=O)c3ccccc32)c1	n	11µM	n	8.9µM	13µM	n	18µM	18µM
COc1ccc(OC)c(-n2c(=S)[nH]c3c(sc(=S)n3-c3ccccc3)c2=O)c1	u	n	n	n	n	n	16µM	16µM
CCCNC(=O)N(C)C[C@@H]1Oc2ncc(-c3ccncc3)cc2C(=O)N([C@H](C)CO)C[C@@H]1C	x	n	x	x	x	x	22µM	32µM
COc1ccccc1-c1ccc2ncnc(N3CCOCC3)c2c1	x	x	x	n[0.501 µM]	u	x	x	x
O=C(NCc1cccc(Br)c1)c1ccc(NC(=O)N2CCCCc3ccccc32)cc1	n	x	n	n	n	n	x	x
NC(=O)c1sc2nc(N3CCOCC3)c3c(c2c1N)CCCC3	u	27µM	u	71µM	n	n	11µM	10µM
COc1ccc(C)cc1NC(=O)CCCN1C(=O)CCC1=O	n	n	n	u	n	n	x	x
Cc1cc(N=Cc2c(O)ccc3cc(Br)ccc23)no1	1.8µM	5.3µM	n	1.4µM	n	u	18µM	7.1µM
Cc1ccc(/C=C/C(=O)N2CCN(c3ccc(F)cc3)CC2)o1	n	n	u	u	n	n	x	x
CC[C@H](C)C1NC(=O)[C@H](CC(=O)O)NC(=O)c2cc([N+](=O)[O-])cc(I)c2NCCC(C(N)=O)NC1=O (stereo partly drawn)	n	n	n	u	n	n	x	x
O=c1[nH]c2sc3c(c2c2nncn12)CCCC3	n	n	n	n	n	n	u	35µM
CCN(CC)C(=O)CSC1=C(C#N)C(c2cccs2)C=C(C)N1 (stereo not drawn)	56µM	u	n	10µM	n	n	14µM	14µM
COc1ccc(NC2CC(=O)N(c3cccc(C)c3)C2=O)cc1 (stereo not drawn)	n	n	n	n	n	n	x	x
O=C(O)c1cc(N=Nc2c(O)ccc3ccccc23)cc(C(=O)O)c1	28µM	9.5µM	u	u	n	u	7.1µM	13µM
Cc1c(CBr)[n+](=O)c2c(n1[O-])C(Br)CCC2Br (stereo not drawn)	20µM	27µM	28µM	7.9µM	35µM	n	1.1µM	3.5µM
SMILES	JMJD2A Tudor	PLK1 PBD block	BAZ2B inh	G9a inh	VDR inh	HP1b chromo inh	TbPYK inh	TbPYK orthogonal
O=C(/C=C/c1ccccc1)c1ccc2c(c1)OCCCCO2	n	n	n	n	u	n	x	x
Cc1cccc(-n2c(C)nc3ccsc3c2=O)c1	n	n	x	x	n	n	x	x
CCn1c(C)cc(C(=O)COC(=O)c2ccccc2[N+](=O)[O-])c1C	45µM	n	x	x	n	u	u	n
O=C(CN1CCN(c2ccc(O)cc2)CC1)Nc1ccc2c(c1)OCCO2	79µM	n	n	7.9µM	n	u	22µM	32µM
CC1(C)OC(=O)C(=Cc2ccc(-c3ccc(S(N)(=O)=O)cc3)o2)C(=O)O1	n	1.3µM	n	35µM	79µM	n	13µM	16µM
COc1ccc(Cl)cc1Nc1nc(-c2sc(NC(=O)c3ccco3)nc2C)cs1	u	n	u	u	n	n	x	x
CCC1Oc2ccc(C)cc2N(CC(=O)N(Cc2ccc(C)o2)C2CCCC2)C1=O (stereo not drawn)	n	u	n	u	u	n	16µM	16µM
CCOC(=O)C(=Cc1cc(=O)c(OC)co1)C(=O)OCC	n	24µM	n	10µM	40µM	u	28µM	u
CC1(C)CC(NC(=O)c2coc(=O)c(Br)c2)CC(C)(C)N1	n	n	n	n	n	n	x	x
C/C(Cn1nc([N+](=O)[O-])cc1C)=N\NC(=O)COc1c(Cl)cc(Cl)cc1Cl	n	n	n	n	n	n	n	n
CC(C)c1noc(-c2ccccc2OCC(=O)Nc2cccc([N+](=O)[O-])c2)n1	n	x	n	n	n	n	x	x
O=C(O)CCCn1c(=S)[nH]c2c(sc3ccc([N+](=O)[O-])cc32)c1=O	18µM	n	u	8.9µM	n	n	7.9µM	4.5µM
Cc1ccc(S(=O)(=O)n2c([N+](=O)[O-])cnc2C)c(C)c1C	u	21µM	n	n	45µM	u	n	n
O=c1[nH]c2ccc(Cl)cc2c(-c2ccccc2)c1SC(=S)N1CCCCC1	u	12µM	u	11µM	u	u	5.6µM	7.9µM
Cc1cc(C)nc(Sc2nc(Cl)nc(N(c3ccccc3)c3ccccc3)n2)n1	6.3µM	13µM	u	u	22µM	n	u	35µM
CCCCN(CCCC)C(=O)c1sc2nc(N3CCOCC3)c3c(c2c1N)CCCC3	n	30µM	n	45µM	u	n	1.6µM	3.2µM
COc1ccc(S(=O)(=O)N2CCN(CC(=O)c3ccc(O)c(O)c3)CC2)cc1	u	n	n	28µM	n	n	u	u
O=C(CCN1C(=O)c2ccccc2C1=O)Oc1ccc2ccccc2c1	n	n	n	n[12.7 µM]	n	n	x	x
Cc1nc(SCC(=O)c2cccc([N+](=O)[O-])c2)n[nH]1	40µM	u	n	u	25µM	u	u	u
O=S(=O)(/N=S1\CC=CCN1S(=O)(=O)c1ccccc1)c1ccccc1 (stereo not drawn)	n	3.4µM	x	x	x	u	0.5µM	1.4µM

From PubChem
